# Source: the supplement of paper PMC8728848
# This is one part of a sample in which the strongest signals are shown more often than they occur.
# B1: MIC1 (Toxoplasma gondii), O00834 (protein)
# chain: MGQALFLTVLLPVLFGVGPEAYGEASHSHSPASGRYIQQMLDQRCQEIAAELCQSGLRKMCVPSSRIVARNAVGITHQNTLQWRCFDTASLLESNQENNGVNCVDDCGHTIPCPGGVHRQNSNHATRHEILSKLVEEGVQRFCSPYQASANKYCNDKFPGTIARRSKGFGNNVEVAWRCYEKASLLYSVYAECASNCGTTWYCPGGRRGTSTELDKRHYTEEEGIRQAIGSVDSPCSEVEVCLPKDENPPLCLDESGQISRTGGGPPSQPPEMQQPADRSDERGGGKEQSPGGEAQPDHPTKGGNIDLPEKSTSPEKTPKTEIHGDSTKATLEEGQQLTLTFISTKLDVAVGSCHSLVANFLDGFLKFQTGSNSAFDVVEVEEPAGPAVLTIGLGHKGRLAVVLDYTRLNAALGSAAYVVEDSGCSSSEEVSFQGVGSGATLVVTTLGESPTAVSA
# B2: Fm1D (Escherichia coli) (protein)
# chain: FSCNVDGGSSIGAGTTSVYVNLDPVIQPGQNLVVDLSQHISCWNDYGGWYDTDHINLVQGSAFAGSLQSYKGSLYWNNVTYPFPLTTNTNVLDIGDKTPMPLPLKLYITPVGAAGGVVIKAGEVIARIHMYKIATLGSGNPRNFTWNIISNNSVVMPTHHHHHH
# Key:
# Test in all cases: glycan array binding signal (z-score within array); higher = stronger binding
# Settings in all cases: glycan notation: IUPAC condensed, linker removed
# [1] = target: Fuc(a1-2)Gal(b1-3)GalNAc(b1-4)[Neu5Ac(a2-3)]Gal(b1-4)Glc
# Outline: (§1)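 Glycan array data were curated from 3228 arrays in the Consortium for Functional Glycomics database and kept only where the protein sequence was available. Glycan names were converted to IUPAC-condensed notation, and columns mapping to the same glycan were averaged. The binding signal is a within-array Z-score, averaged across arrays of the same protein sequence at different concentrations or buffers and across linkers. Negative Z-scores can be read as non-binding.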
# [2] = target: Fuc(a1-2)Gal(b1-4)[Fuc(a1-3)]GlcNAc
# Outline: as §1
# [3] = target: Fuc(a1-2)Gal(b1-4)[Fuc(a1-3)]GlcNAc(b1-3)Gal(b1-4)[Fuc(a1-3)]GlcNAc
# Outline: as §1
# [4] = target: Fuc(a1-3)[Gal3S(b1-4)]GlcNAc
# Outline: as §1
# [5] = target: Fuc(a1-3)[Gal3S(b1-4)]GlcNAc6S
# Outline: as §1
# Gal(a1-3)Gal(b1-3)GlcNAc = target: Gal(a1-3)Gal(b1-3)GlcNAc
# Outline: as §1
# [6] = target: Gal(a1-3)Gal(b1-4)[Fuc(a1-3)]GlcNAc
# Outline: as §1
# Gal(a1-3)GalNAc = target: Gal(a1-3)GalNAc
# Outline: as §1
# Gal3S(b1-4)Glc = target: Gal3S(b1-4)Glc
# Outline: as §1
# Gal3S6S(b1-4)GlcNAc = target: Gal3S6S(b1-4)GlcNAc
# Outline: as §1
# Gal4S6S(b1-4)GlcNAc = target: Gal4S6S(b1-4)GlcNAc
# Outline: as §1
# GlcNAc3Prop(b1-4)GlcNAc = target: GlcNAc3Prop(b1-4)GlcNAc
# Outline: as §1
# Kdn(a2-3)Gal(b1-4)GlcNAc = target: Kdn(a2-3)Gal(b1-4)GlcNAc
# Outline: as §1
# [7] = target: Man(a1-2)Man(a1-3)[Man(a1-2)Man(a1-6)]Man(a1-6)[Man(a1-2)Man(a1-2)Man(a1-3)]Man
# Outline: as §1
# Neu5Ac(a2-3)Gal = target: Neu5Ac(a2-3)Gal
# Outline: as §1
# [8] = target: Neu5Ac(a2-3)Gal(b1-3)GalNAc(b1-4)[Neu5Ac(a2-3)]Gal(b1-4)Glc
# Outline: as §1
# [9] = target: Neu5Ac(a2-3)Gal(b1-3)GlcNAc6S
# Outline: as §1
# [10] = target: Neu5Ac(a2-3)Gal(b1-3)[Neu5Ac(a2-3)Gal(b1-4)]GlcNAc
# Outline: as §1
# [11] = target: Neu5Ac(a2-3)Gal(b1-4)GlcNAc(b1-2)Man(a1-3)[GlcNAc(b1-2)Man(b1-4)GlcNAc(b1-2)Man(a1-6)]Man(b1-4)GlcNAc(b1-4)GlcNAc
# Outline: as §1
# [12] = target: Neu5Ac(a2-3)Gal(b1-4)GlcNAc6S
# Outline: as §1
# [13] = target: Neu5Ac(a2-3)Gal6S(b1-4)[Fuc(a1-3)]GlcNAc
# Outline: as §1
# [14] = target: Neu5Ac(a2-3)[GalNAc(b1-4)]Gal(b1-4)GlcNAc
# Outline: as §1
# [15] = target: Neu5Ac(a2-3)[Neu5Ac(a2-6)]GalNAc
# Outline: as §1
# [16] = target: Neu5Ac(a2-6)Gal(b1-4)GlcNAc(b1-3)Gal(b1-4)[Fuc(a1-3)]GlcNAc(b1-3)Gal(b1-4)[Fuc(a1-3)]GlcNAc
# Outline: as §1
# [17] = target: Neu5Ac(a2-6)GalNAc(b1-4)GlcNAc
# Outline: as §1
# [18] = target: Neu5Ac9Ac(a2-6)Gal(b1-4)GlcNAc
# Outline: as §1
# [19] = target: Neu5Gc(a2-3)Gal(b1-4)GlcNAc
# Outline: as §1
# [20] = target: Neu5Ac(a2-3)Gal(b1-4)GlcNAc(b1-6)[Gal(b1-3)]GalNAc
# Outline: as §1
# [21] = target: Neu5Ac(a2-3)Gal(b1-4)[Fuc(a1-3)]GlcNAc(b1-3)Gal(b1-4)GlcNAc
# Outline: as §1
# [22] = target: Neu5Ac(a2-6)Gal(b1-4)GlcNAc(b1-2)[Neu5Ac(a2-6)Gal(b1-4)GlcNAc(b1-4)]Man(a1-3)[GlcNAc(b1-4)][Neu5Ac(a2-6)Gal(b1-4)GlcNAc(b1-2)[Neu5Ac(a2-6)Gal(b1-4)GlcNAc(b1-6)]Man(a1-6)]Man(b1-4)GlcNAc(b1-4)GlcNAc
# Outline: as §1
# [23] = target: Neu5Ac(a2-6)Gal(b1-4)GlcNAc(b1-3)Gal(b1-4)GlcNAc(b1-3)Gal(b1-4)GlcNAc
# Outline: as §1
# [24] = target: Neu5Ac(a2-6)Gal(b1-4)GlcNAc(b1-3)Gal(b1-4)GlcNAc(b1-6)[Gal(b1-3)]GalNAc
# Outline: as §1
# [25] = target: Neu5Ac(a2-6)Gal(b1-4)GlcNAc(b1-6)[Gal(b1-3)]GalNAc
# Outline: as §1
# [26] = target: Neu5Ac(a2-8)Neu5Ac(a2-8)Neu5Ac(a2-3)[GalNAc(b1-4)]Gal(b1-4)Glc
# Outline: as §1
# [27] = target: Neu5Gc(b2-6)Gal(b1-4)GlcNAc
# Outline: as §1
Binder,glycan array binding signal (z-score) [1],glycan array binding signal (z-score) [2],glycan array binding signal (z-score) [3],glycan array binding signal (z-score) [4],glycan array binding signal (z-score) [5],glycan array binding signal (z-score) (Gal(a1-3)Gal(b1-3)GlcNAc),glycan array binding signal (z-score) [6],glycan array binding signal (z-score) (Gal(a1-3)GalNAc),glycan array binding signal (z-score) (Gal3S(b1-4)Glc),glycan array binding signal (z-score) (Gal3S6S(b1-4)GlcNAc),glycan array binding signal (z-score) (Gal4S6S(b1-4)GlcNAc),glycan array binding signal (z-score) (GlcNAc3Prop(b1-4)GlcNAc),glycan array binding signal (z-score) (Kdn(a2-3)Gal(b1-4)GlcNAc),glycan array binding signal (z-score) [7],glycan array binding signal (z-score) (Neu5Ac(a2-3)Gal),glycan array binding signal (z-score) [8],glycan array binding signal (z-score) [9],glycan array binding signal (z-score) [10],glycan array binding signal (z-score) [11],glycan array binding signal (z-score) [12],glycan array binding signal (z-score) [13],glycan array binding signal (z-score) [14],glycan array binding signal (z-score) [15],glycan array binding signal (z-score) [16],glycan array binding signal (z-score) [17],glycan array binding signal (z-score) [18],glycan array binding signal (z-score) [19],glycan array binding signal (z-score) [20],glycan array binding signal (z-score) [21],glycan array binding signal (z-score) [22],glycan array binding signal (z-score) [23],glycan array binding signal (z-score) [24],glycan array binding signal (z-score) [25],glycan array binding signal (z-score) [26],glycan array binding signal (z-score) [27]
B1,-0.232,-0.213,-0.138,-0.041,-0.233,-0.059,-0.014,-0.139,-0.149,-0.228,-0.218,-0.196,-0.256,-0.307,-0.068,-0.19,0.131,4.31,3.01,6.25,-0.178,5.43,-0.313,-0.268,-0.152,-0.294,9.71,–,–,–,–,–,–,–,–
B2,–,–,–,–,–,–,–,–,–,–,–,–,–,–,–,–,–,–,–,–,–,–,–,–,-0.144,–,–,5.29,-0.14,-0.142,-0.146,11.5,3.09,-0.152,-0.143
